Data as given in PubChem BioAssay (NCATS).
Records with an inconclusive call do not appear. Calls of active or inactive are those of the source. Calls follow the shape of the dose curve; as a rule, active = well fitted inhibition curve with a large enough effect; inconclusive = small, poorly fitted or top-dose-only effect; inactive = flat fitted curve, though single readings scatter.

Tests used:
Assay in all cases: qHTS profiling for inhibitors of Plasmodium falciparum proliferation (AID 504749); also: nearly all actives have a fitted effect of over 60% in size
Settings in all cases: P. falciparum in erythrocytes, SYBR Green DNA, 72 h; series mostly up to 28.7 µM
[1] = test system: CP297
Procedure, shortened: (§1)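 SYBR Green fluorescence (ex 485 nm, em 535 nm) reports parasite DNA after 72 h compound exposure of infected red cells at 0.3% parasitemia, 2.5% hematocrit; signal normalized to 0.29 uM artemisinin and vehicle wells.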

[2] = test system: CP305
Procedure, shortened: as §1

[3] = test system: CP315
Procedure, shortened: as §1

[4] = test system: CP325
Procedure, shortened: as §1

[5] = test system: CP329
Procedure, shortened: as §1

[6] = test system: CP335
Procedure, shortened: as §1

[7] = test system: DFO2036
Procedure, shortened: as §1

[8] = test system: DIV14
Procedure, shortened: as §1

[9] = test system: DIV17
Procedure, shortened: as §1

[10] = test system: DIV30
Procedure, shortened: as §1

[11] = test system: Dd2
Procedure, shortened: as §1

[12] = test system: ECU
Procedure, shortened: as §1

[13] = test system: FAB9
Procedure, shortened: as §1

[14] = test system: GB4
Procedure, shortened: as §1

[15] = test system: HB3
Procedure, shortened: as §1

[16] = test system: ICS
Procedure, shortened: as §1

[17] = test system: JCK
Procedure, shortened: as §1

[18] = test system: N140
Procedure, shortened: as §1

[19] = test system: P93_24
Procedure, shortened: as §1

[20] = test system: P94_40
Procedure, shortened: as §1

Measured: Potency
Potency is read from the fitted curve at half-maximal effect.

c1ccc2ccccc2c1
inactive: all assays above

O=C(O)CCC/C=C\C[C@@H]1[C@@H](/C=C/[C@@H](O)COc2cccc(C(F)(F)F)c2)[C@H](O)C[C@@H]1O
not listed: [16] | [18] | [20]
inactive: all other assays above

CN1C(C(=O)Nc2ccccn2)C(=O)c2sc(Cl)cc2S1(=O)=O (stereo unspecified)
not listed: [16]
inactive: all other assays above

COc1ccc(-c2noc(CC(=O)O)c2-c2ccc(OC)cc2)cc1
not listed: [14]
inactive: all other assays above

CC(C)CCCCCCc1ccc(O)cc1
active: [16] 12.6 µM | [20] 12.6 µM
not listed: [12] | [19]
inactive: all other assays above

CC(C)=CCC/C(C)=C/CC/C(C)=C/CC/C=C(\C)CC/C=C(\C)CCC=C(C)C
active: [13] 10 pM
not listed: [17]
inactive: all other assays above

O=C(O)CCC/C=C\C[C@@H]1[C@@H](/C=C/[C@@H](O)COc2cccc(Cl)c2)[C@H](O)C[C@@H]1O
not listed: [9] | [16]
inactive: all other assays above

C[C@@](Cc1ccc(O)c(O)c1)(NN)C(=O)O
not listed: [16] | [20]
inactive: all other assays above

Nc1nccs1
inactive: all assays above

CCCCC[C@H](O)/C=C/[C@H]1[C@H](O)CC(=O)[C@@H]1C/C=C\CCCC(=O)O
inactive: all assays above

C(=C\c1ccncc1)/c1ccccc1
not listed: [12] | [15] | [16] | [19]
inactive: all other assays above

CC(=O)Oc1cccc2c1C(=O)c1c(OC(C)=O)cc(C(=O)O)cc1C2=O
not listed: [18]
inactive: all other assays above

CCCCCCCCCCCCCCCCCCCCCC(=O)Nc1ccn([C@@H]2O[C@H](CO)[C@@H](O)[C@@H]2O)c(=O)n1
not listed: [14] | [16]
inactive: all other assays above
